Among the data in PubChem BioAssay (EPA / NIEHS) are outcome and AC50 values, retold here.

Assay [1] deals with human Adenosine A1 Receptor (AdoRA1), ADORA1 (gene 134) (UniProt P30542). Nature of the assay: NVS_GPCR_hAdoRA1: NovaScreen (NVS) G Protein-Coupled Receptor Assay for human Adenosine A1 Receptor (AdoRA1) (AID 2283254). A digest of the protocol:
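Membranes from human cortical tissue were incubated with radioligand and test chemical for 1 hour, then filtered and counted. Activity was taken as signal loss relative to DMSO, screened at 25 uM in duplicate before concentration-response follow-up.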

Assay [2] concerns the target human Serotonin, 5-Hydroxytryptamine Receptor 5A (5HT5A), HTR5A (gene 3361) (UniProt P47898). The experiment in a line: NVS_GPCR_h5HT5A: NovaScreen (NVS) G Protein-Coupled Receptor Assay for human Serotonin, 5-Hydroxytryptamine Receptor 5A (5HT5A) (AID 2283251). In a few lines: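 Membranes from HEK293 cells, radioligand binding read by filtration and scintillation after 1 h. Single-concentration duplicate testing at 25 uM, then concentration-response for actives; positive-direction fitting relative to DMSO.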

The target of assay [3] is guinea pig Opioid, Kappa 1 Receptor (OpiateK), OPRK1 (gene 100135587) (UniProt P41144). Nature of the assay: NVS_GPCR_gOpiateK: NovaScreen (NVS) G Protein-Coupled Receptor Assay for guinea pig Opioid, Kappa 1 Receptor (OpiateK) (AID 2283252).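 Further: radioligand displacement from kappa opioid receptor in guinea pig cerebellar membranes; active means reduced radioligand binding relative to DMSO.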 A digest of the protocol:
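Cell-free tissue prep: guinea pig cerebellar membranes, radioligand displacement, 2 h incubation. Readout: filtration plus scintillation counting. Primary single-point 25 uM duplicate; actives retested in concentration series; DMSO negative control.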

The target in assay [4] is human Serotonin, 5-Hydroxytryptamine Receptor 7 (5HT7), HTR7 (gene 3363) (UniProt P34969). The experiment in a line: NVS_GPCR_h5HT7: NovaScreen (NVS) G Protein-Coupled Receptor Assay for human Serotonin, 5-Hydroxytryptamine Receptor 7 (5HT7) (AID 2283255).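 Further: hits reduce specific radioligand binding relative to DMSO.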 In a few lines: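 Filter-bound radioactivity counted after 1 h, with loss of specific radioligand binding fitted against DMSO. Membrane protein came from CHO cells expressing human 5HT7. Chemicals were tested first at 25 uM in duplicate, then in concentration series if active.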

Assay [5] has as its target human Endothelin Receptor Type B (ETB), EDNRB (gene 1910) (UniProt P24530). The experiment in a line: NVS_GPCR_hETB: NovaScreen (NVS) G Protein-Coupled Receptor Assay for human Endothelin Receptor Type B (ETB) (AID 2283267). A digest of the protocol: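 Filter-based scintillation readout of radioligand displacement, 4 h, using membranes from human astrocytoma cells. Actives from a 25 uM duplicate screen were retested in concentration-response (top 50 uM) relative to DMSO baseline.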

In assay [6] the target is D(1A) dopamine receptor (Homo sapiens) (UniProt P21728). Nature of the assay: NVS_GPCR_hDRD1: NovaScreen (NVS) G Protein-Coupled Receptor Assay for human Dopamine Receptor D1 (DRD1) (AID 2283269). A digest of the protocol: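 Cell-free radioligand binding to human DRD1 from HEK293 membranes, read 1 h after dosing by filter-based scintillation counting. Loss of signal versus DMSO baseline marks displacement. Primary screen at 25 uM single concentration in duplicate; actives followed up in concentration series.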

Assay [7] concerns the target human Adenosine A2a Receptor (AdoRA2a), ADORA2A (gene 135) (UniProt P29274). Nature of the assay: NVS_GPCR_hAdoRA2a: NovaScreen (NVS) G Protein-Coupled Receptor Assay for human Adenosine A2a Receptor (AdoRA2a) (AID 2283256). In a few lines:
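Compounds screened in duplicate at 25 uM, with actives followed up in concentration series, for displacement of a radioligand from HEK293-derived receptor protein. Bound counts read by filter scintillation at 1.5 hours, DMSO as baseline.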

In assay [8] the target is human Dopamine Receptor D4.4 (DRD4.4), DRD4 (gene 1815) (UniProt P21917). Nature of the assay: NVS_GPCR_hDRD4.4: NovaScreen (NVS) G Protein-Coupled Receptor Assay for human Dopamine Receptor D4.4 (DRD4.4) (AID 2283264). In a few lines:
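Filter-binding assay with a tritiated or iodinated ligand, cell-free receptor prepared from CHO, 1 hour. Loss of bound radioactivity versus DMSO; single 25 uM duplicate screen, then concentration-response for actives.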

In assay [9] the target is human Dopamine Receptor D2 (DRD2), DRD2 (gene 1813) (UniProt P14416). Nature of the assay: NVS_GPCR_hDRD2s: NovaScreen (NVS) G Protein-Coupled Receptor Assay for human Dopamine Receptor D2 (DRD2) (AID 2283266). In a few lines:
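Test compound (25 uM, duplicate in the primary screen; concentration series at follow-up) competed with radioligand for human DRD2 in CHO-derived membrane protein. Filter-based scintillation counting was done 1.5 hours after dosing, with loss of signal analysed against DMSO.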

The target in assay [10] is human Serotonin, 5-Hydroxytryptamine Receptor 6 (5HT6), HTR6 (gene 3362) (UniProt P50406). The experiment in a line: NVS_GPCR_h5HT6: NovaScreen (NVS) G Protein-Coupled Receptor Assay for human Serotonin, 5-Hydroxytryptamine Receptor 6 (5HT6) (AID 2283253). A digest of the protocol: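 Filter scintillation counting of radioligand displacement from HEK293-expressed 5HT6, 1 hour post-dose, with loss of signal relative to DMSO. Single 25 uM duplicates first, with concentration series for confirmation.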

Assay [11] addresses Beta-2 adrenergic receptor (Homo sapiens) (UniProt P07550). The experiment in a line: NVS_GPCR_hAdrb2: NovaScreen (NVS) G Protein-Coupled Receptor Assay for human Adrenergic, Beta 2 Receptor (Adrb2) (AID 2283261). In a few lines: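 Compounds screened in duplicate at 25 uM, then actives in concentration series. Human beta-2 receptor from CHO material, cell-free; radioligand displacement after 1 h measured by filtration and scintillation against DMSO baseline.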

For assay [12], the target named is human Adrenergic, Alpha 2A Receptor (Adra2A), ADRA2A (gene 150) (UniProt P08913). Nature of the assay: NVS_GPCR_hAdra2A: NovaScreen (NVS) G Protein-Coupled Receptor Assay for human Adrenergic, Alpha 2A Receptor (Adra2A) (AID 2283257). In a few lines:
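Displacement of a specific radioligand from HT29 membrane protein was counted by filter scintillation after 1 h. Compounds were screened in duplicate at 25 uM, and actives were retested in concentration series. Fitting was positive-direction against DMSO.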

In assay [13] the target is human Histamine 1 Receptor (H1), HRH1 (gene 3269) (UniProt P35367). Nature of the assay: NVS_GPCR_hH1: NovaScreen (NVS) G Protein-Coupled Receptor Assay for human Histamine 1 Receptor (H1) (AID 2283268). In a few lines: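 Filter-based scintillation detection of radioligand binding to human H1, 1 h incubation; chemicals screened in duplicate at 25 uM, then concentration-response; signal loss relative to DMSO taken as activity.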

Assay [14] deals with human Adrenergic, Beta 1 Receptor (Adrb1), ADRB1 (gene 153) (UniProt P08588). The experiment in a line: NVS_GPCR_hAdrb1: NovaScreen (NVS) G Protein-Coupled Receptor Assay for human Adrenergic, Beta 1 Receptor (Adrb1) (AID 2283258). In a few lines: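 Membranes/protein extracted from human neuroepithelioma cells, radioligand competition binding read by filtration and scintillation 2 h post-dose. Single 25 uM duplicate screen, then concentration-response follow-up; DMSO as negative control.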

In assay [15] the test system is guinea pig Muscarinic, Peripheral (Mperiperal) Receptor, Non-selective Binding, gene 100379235. Nature of the assay: NVS_GPCR_gMPeripheral_NonSelective: NovaScreen (NVS) G Protein-Coupled Receptor Assay for guinea pig Muscarinic, Peripheral (Mperiperal) Receptor, Non-selective Binding (AID 2283250). In a few lines:
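Screened in duplicate at 25 uM, hits retested in concentration series to 50 uM max, using bladder membrane radioligand displacement from guinea pig. Filtration and scintillation counting 1 h post-dose, fitted relative to DMSO.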

The structures appear in SMILES notation. “And” between values parts separate entries of the source, which are not always exact repeats. Equal entries are not always repeated. Results filed as inconclusive are left out. The source made the active and inactive calls. How the source made its calls: active means hit-call score of the fitted dose curve at least 0.9, where 1 is the maximum; inconclusive means response in the unintended direction; inactive means score below 0.9.

human Serotonin, 5-Hydroxytryptamine Receptor 7 (5HT7), HTR7 (gene 3363), sequence (P34969 whole entry, looked up): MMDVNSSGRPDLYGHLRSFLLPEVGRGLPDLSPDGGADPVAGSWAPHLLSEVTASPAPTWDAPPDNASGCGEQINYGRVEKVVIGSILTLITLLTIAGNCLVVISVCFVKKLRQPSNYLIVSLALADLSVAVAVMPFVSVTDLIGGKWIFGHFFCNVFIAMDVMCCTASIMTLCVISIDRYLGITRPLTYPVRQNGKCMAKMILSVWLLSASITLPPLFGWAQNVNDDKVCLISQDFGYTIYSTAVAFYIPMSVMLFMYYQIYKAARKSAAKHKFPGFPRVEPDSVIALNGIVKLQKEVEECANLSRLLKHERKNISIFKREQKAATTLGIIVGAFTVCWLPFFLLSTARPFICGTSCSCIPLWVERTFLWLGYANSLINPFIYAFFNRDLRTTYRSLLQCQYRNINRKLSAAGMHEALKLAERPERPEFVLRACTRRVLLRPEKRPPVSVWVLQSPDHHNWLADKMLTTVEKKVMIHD
human Adenosine A2a Receptor (AdoRA2a), ADORA2A (gene 135), sequence (P29274 whole entry, looked up): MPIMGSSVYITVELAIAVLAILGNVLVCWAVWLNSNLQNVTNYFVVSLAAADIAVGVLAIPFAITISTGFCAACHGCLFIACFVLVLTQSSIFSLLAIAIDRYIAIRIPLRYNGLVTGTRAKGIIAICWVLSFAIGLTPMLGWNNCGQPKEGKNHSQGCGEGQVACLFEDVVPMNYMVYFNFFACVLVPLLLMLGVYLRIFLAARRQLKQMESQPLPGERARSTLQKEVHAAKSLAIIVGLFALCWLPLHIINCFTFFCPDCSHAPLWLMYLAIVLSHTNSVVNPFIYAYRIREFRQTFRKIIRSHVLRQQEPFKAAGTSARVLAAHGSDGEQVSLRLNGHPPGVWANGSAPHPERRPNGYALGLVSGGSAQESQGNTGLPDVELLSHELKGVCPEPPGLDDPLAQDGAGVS
D(1A) dopamine receptor (Homo sapiens), sequence (P21728 whole entry, looked up): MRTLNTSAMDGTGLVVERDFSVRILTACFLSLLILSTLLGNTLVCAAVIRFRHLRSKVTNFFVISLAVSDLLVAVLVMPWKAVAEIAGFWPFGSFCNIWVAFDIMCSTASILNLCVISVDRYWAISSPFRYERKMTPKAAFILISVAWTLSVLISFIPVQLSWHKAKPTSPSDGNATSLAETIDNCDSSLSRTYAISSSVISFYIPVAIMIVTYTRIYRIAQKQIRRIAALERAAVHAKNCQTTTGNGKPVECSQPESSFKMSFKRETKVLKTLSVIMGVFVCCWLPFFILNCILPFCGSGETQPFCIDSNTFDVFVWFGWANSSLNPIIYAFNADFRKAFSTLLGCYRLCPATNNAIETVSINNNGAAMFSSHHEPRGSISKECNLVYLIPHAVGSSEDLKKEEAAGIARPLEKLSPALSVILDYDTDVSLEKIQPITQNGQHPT
human Adenosine A1 Receptor (AdoRA1), ADORA1 (gene 134), sequence (P30542 whole entry, looked up): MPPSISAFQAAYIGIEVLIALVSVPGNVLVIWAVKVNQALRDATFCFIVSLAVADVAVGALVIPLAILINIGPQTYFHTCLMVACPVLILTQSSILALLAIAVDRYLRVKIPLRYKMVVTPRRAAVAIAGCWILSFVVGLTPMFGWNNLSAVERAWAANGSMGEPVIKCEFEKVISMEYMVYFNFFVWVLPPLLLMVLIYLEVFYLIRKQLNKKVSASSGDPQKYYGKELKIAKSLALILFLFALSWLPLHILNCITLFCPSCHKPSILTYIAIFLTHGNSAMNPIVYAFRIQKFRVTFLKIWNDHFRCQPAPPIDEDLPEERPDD
guinea pig Opioid, Kappa 1 Receptor (OpiateK), OPRK1 (gene 100135587), sequence (P41144 whole entry, looked up): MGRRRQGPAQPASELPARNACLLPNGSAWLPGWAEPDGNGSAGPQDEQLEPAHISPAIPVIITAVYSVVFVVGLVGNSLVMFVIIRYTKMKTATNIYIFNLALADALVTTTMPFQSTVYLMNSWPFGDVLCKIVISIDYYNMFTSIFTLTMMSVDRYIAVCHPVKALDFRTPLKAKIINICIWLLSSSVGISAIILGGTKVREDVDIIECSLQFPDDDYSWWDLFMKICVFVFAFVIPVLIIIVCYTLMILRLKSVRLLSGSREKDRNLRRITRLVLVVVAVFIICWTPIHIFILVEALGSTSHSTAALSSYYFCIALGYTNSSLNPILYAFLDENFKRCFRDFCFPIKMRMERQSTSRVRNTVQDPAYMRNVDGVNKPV
human Serotonin, 5-Hydroxytryptamine Receptor 5A (5HT5A), HTR5A (gene 3361), sequence (P47898 whole entry, looked up): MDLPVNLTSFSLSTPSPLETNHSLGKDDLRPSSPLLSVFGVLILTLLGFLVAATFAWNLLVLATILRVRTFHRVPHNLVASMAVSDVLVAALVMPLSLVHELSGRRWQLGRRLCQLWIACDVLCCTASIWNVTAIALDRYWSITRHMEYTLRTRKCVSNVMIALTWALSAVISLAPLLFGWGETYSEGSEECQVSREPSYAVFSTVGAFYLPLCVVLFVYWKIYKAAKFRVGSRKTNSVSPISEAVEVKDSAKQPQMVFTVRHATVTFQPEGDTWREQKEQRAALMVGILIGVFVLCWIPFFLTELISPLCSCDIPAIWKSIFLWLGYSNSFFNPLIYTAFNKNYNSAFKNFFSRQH
human Serotonin, 5-Hydroxytryptamine Receptor 6 (5HT6), HTR6 (gene 3362), sequence (P50406 whole entry, looked up): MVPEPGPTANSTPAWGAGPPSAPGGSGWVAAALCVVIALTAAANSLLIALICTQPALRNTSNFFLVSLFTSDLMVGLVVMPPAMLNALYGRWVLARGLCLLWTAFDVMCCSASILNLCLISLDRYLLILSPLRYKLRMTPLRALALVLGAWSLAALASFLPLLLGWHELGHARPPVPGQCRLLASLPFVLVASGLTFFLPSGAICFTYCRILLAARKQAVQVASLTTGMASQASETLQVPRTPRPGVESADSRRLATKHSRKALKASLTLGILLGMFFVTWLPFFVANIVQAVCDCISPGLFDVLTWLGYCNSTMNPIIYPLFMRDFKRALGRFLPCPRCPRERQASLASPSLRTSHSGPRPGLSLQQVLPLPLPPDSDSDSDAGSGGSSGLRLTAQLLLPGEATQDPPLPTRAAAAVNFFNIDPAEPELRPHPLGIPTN
human Adrenergic, Beta 1 Receptor (Adrb1), ADRB1 (gene 153), sequence (P08588 whole entry, looked up): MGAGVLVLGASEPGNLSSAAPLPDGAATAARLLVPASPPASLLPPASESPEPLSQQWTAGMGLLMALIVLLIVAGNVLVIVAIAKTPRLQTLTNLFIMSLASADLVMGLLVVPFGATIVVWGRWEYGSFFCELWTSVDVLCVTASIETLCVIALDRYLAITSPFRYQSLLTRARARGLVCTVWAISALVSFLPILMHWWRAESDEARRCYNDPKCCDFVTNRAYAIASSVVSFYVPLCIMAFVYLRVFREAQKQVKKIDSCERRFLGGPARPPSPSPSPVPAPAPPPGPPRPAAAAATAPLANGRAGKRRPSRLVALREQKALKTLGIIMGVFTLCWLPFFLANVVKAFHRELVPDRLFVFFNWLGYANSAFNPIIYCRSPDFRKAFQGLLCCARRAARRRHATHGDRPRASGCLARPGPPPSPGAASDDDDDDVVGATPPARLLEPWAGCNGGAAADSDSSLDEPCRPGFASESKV
human Histamine 1 Receptor (H1), HRH1 (gene 3269), sequence (P35367 whole entry, looked up): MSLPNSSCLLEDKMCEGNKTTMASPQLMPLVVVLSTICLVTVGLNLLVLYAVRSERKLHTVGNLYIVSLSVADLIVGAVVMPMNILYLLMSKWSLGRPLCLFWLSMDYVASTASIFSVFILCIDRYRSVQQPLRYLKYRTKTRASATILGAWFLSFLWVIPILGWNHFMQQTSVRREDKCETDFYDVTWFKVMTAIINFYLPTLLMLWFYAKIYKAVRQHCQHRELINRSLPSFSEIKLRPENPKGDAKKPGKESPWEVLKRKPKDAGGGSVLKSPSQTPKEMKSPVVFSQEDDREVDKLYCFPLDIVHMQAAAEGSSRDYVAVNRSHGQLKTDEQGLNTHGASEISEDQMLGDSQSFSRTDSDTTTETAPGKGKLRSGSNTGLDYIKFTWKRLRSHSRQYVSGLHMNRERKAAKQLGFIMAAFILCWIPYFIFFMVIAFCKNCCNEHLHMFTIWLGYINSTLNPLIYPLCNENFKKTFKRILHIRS
human Endothelin Receptor Type B (ETB), EDNRB (gene 1910), sequence (P24530 whole entry, looked up): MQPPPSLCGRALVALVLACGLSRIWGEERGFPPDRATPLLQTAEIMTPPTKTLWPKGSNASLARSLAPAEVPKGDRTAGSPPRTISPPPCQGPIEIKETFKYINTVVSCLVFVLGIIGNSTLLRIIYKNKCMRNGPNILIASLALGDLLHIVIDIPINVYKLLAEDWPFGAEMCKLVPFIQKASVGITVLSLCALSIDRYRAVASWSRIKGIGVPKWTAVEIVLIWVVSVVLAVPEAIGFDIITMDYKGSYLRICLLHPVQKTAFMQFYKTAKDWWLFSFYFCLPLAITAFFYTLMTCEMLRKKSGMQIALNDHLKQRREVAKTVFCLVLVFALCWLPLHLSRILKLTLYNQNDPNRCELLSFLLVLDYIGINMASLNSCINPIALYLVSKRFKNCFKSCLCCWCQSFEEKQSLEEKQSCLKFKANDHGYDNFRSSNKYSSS
Beta-2 adrenergic receptor (Homo sapiens), sequence (P07550 whole entry, looked up): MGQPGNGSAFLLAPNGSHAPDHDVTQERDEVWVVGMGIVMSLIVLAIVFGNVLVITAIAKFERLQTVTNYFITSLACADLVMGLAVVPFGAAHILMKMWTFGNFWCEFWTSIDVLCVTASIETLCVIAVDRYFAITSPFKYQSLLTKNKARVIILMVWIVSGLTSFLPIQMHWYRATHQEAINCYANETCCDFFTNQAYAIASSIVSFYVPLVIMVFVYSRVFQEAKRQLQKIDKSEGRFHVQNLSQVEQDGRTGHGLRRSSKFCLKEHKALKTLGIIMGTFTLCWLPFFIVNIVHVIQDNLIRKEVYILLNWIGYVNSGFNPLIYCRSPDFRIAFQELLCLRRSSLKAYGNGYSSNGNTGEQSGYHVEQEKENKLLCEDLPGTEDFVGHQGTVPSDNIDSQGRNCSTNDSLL

On to `CCCCNC(=O)n1c(NC(=O)OC)nc2ccccc21`, for which the outcome in assay [1] was inactive.

`CC1COC(Cn2cncn2)(c2ccc(Oc3ccc(Cl)cc3)cc2Cl)O1` (stereo not drawn): the AC50 in assay [2] is 6.37 µM (active); in assay [6] it was 6.97 µM (active). Besides, the molecule was classed as inactive in assay [3], in [4] and in assay [5].

Take `CCOC(=O)CC(SP(=S)(OC)OC)C(=O)OCC` (stereo not drawn): the AC50 in assay [3] was 15.2 µM (active); in assay [1] it was 4.74 µM (active); in assay [7], 5.74 µM (active).

For `Oc1ccccc1-c1ccccc1`, the molecule was called inactive in assay [4] and in assay [7].

Turning to `Cc1ccc(-c2c(Cl)nc(C#N)n2S(=O)(=O)N(C)C)cc1`, the result in assay [8] and in assay [9] was inactive.

For `OC(c1ccc(Cl)cc1)(c1cncnc1)c1ccccc1Cl` (stereo not drawn), the molecule was called inactive in assay [2] and in [11]. Moreover, the AC50 in assay [3] is 9.41 µM (active); in assay [10], 8.03 µM (active); in assay [1], 4.96 µM (active).

Regarding `Fc1ccc(Oc2ccnc3cc(Cl)cc(Cl)c23)cc1`, the molecule was classed as inactive in [2] and in assay [12].

As for `COP(=S)(OC)Oc1nc(Cl)c(Cl)cc1Cl`, the molecule was called inactive in assay [13]. In addition, the AC50 in [6] was 12.6 µM (active).

`CCCCC(CC)COC(=O)c1ccccc1C(=O)OCC(CC)CCCC` (stereo not drawn): the call in [1] was inactive.

For `CNC(=S)S`, the molecule was classed as inactive in assay [13].

Regarding `CON(C)C(=O)Nc1ccc(Cl)c(Cl)c1`, in assay [2], the AC50 is 7.75 µM (active).

Turning to `CN(C)C(=S)SSC(=S)N(C)C`, the outcome in [3] and in assay [14] was inactive. The AC50 in assay [10] was 5.18 µM (active); in assay [4] it was 6.92 µM (active); in assay [6], 4.51 µM (active).

With `CCCCNC(=O)OCC#CI`, the outcome in assay [15] was inactive. Also, the AC50 was 37.9 µM (active) and 40.9 µM (active) in assay [3]; 9.47 µM (active) and 15.2 µM (active) in assay [1]; 15.3 µM (active) and 9.21 µM (active) in [6].

Regarding `COc1nc(NC(C)C)nc(NC(C)C)n1`, the AC50 is 8.99 µM (active) in assay [1] and 9.33 µM (active) in assay [7].

Turning to `COc1nc(C)nc(NC(=O)NS(=O)(=O)c2ccccc2CCC(F)(F)F)n1`, the result in [2] was inactive.

For `CO/C=C(/C(=O)OC)c1ccccc1Oc1cc(Oc2ccccc2C#N)ncn1`, the molecule was called inactive in assay [15], in assay [14] and in [6]. The AC50 in assay [3] is 12.3 µM (active) [middle of 4 runs]; in [1], 6.85 µM (active) [middle of 4 runs]; in assay [4], 5.24 µM (active).

A word on the AC50: it is the concentration at which the activity in the assay is half-maximal.
